Experimental data published in PubChem BioAssay (NCATS).
Several values for one entry are separate records, joined by “and”; a condition that tells them apart may be missing. Identical values can stand only once. Inconclusive results are not listed. Activity calls are given as the source filed them. Unless noted, calls come from the whole dose curve; as a rule, active = well fitted curve in the direction sought with a large enough effect; inconclusive = small, poorly fitted or top-dose-only effect, or another doubt; inactive = no such curve, though single readings can be large; an effect the other way counts as inactive or inconclusive.

Experiments:
[1] = Cell Viability - Renal Proximal Tubule (AID 545);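 note: 0% = DMSO only and -100% = 100 µM tamoxifen; nearly all actives have a fitted effect of over 40% in size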
Procedure, shortened: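 In this qHTS format, normal rat kidney-derived proximal tubule cells in complete culture medium receive compound titrations, then sit 40 hours at 37 °C before luciferase-based ATP quantitation; potency is reported as AC50 from concentration-response curves.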

[2] = target: Cytochrome P450 3A4 (Homo sapiens) (UniProt P08684); experiment: qHTS Assay for Inhibitors and Substrates of Cytochrome P450 3A4 (AID 884); note: series mostly up to about 57 µM; % is set by controls: 0 for no effect and ±100 for the full control effect; nearly all actives have a fitted effect of over 50% in size
Chain of Cytochrome P450 3A4 (Homo sapiens) (P08684 whole entry, looked up): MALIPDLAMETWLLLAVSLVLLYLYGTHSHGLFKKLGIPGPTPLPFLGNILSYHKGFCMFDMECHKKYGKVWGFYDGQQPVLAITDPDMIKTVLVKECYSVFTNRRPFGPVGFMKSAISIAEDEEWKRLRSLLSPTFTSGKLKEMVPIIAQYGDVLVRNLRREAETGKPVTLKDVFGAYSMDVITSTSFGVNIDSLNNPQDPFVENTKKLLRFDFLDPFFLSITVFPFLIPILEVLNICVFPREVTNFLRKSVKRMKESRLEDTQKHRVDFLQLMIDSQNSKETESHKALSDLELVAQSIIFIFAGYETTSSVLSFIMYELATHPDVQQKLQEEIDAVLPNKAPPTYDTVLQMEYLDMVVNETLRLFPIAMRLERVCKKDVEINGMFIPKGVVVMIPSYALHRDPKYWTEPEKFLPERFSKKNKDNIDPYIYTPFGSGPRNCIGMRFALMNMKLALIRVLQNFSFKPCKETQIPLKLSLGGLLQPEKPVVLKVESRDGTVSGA
Procedure, shortened: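 Luminescent readout of luciferin produced by CYP3A4 (20 nM) dealkylation of Luciferin-PPXE, 25 uM (its KM). NADPH-driven reaction ran 60 min at RT after 10 min compound preincubation; data scaled to 57 uM ketoconazole as 100% inhibition.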

[3] = Cell Viability - LYMP2-009 (AID 968); note: nearly all actives have a fitted effect of over 55% in size; note: potency is the fitted concentration of half-maximal effect
[4] = Cell Viability - LYMP2-011 (AID 969);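 note: 0% = DMSO only and full inhibition = 92 µM tetraoctylammonium bromide; nearly all actives have a fitted effect of over 60% in size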
Procedure, shortened: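 In this qHTS cytotoxicity format, compounds are tested across concentrations on human lymphoblastoid cells in complete medium for 24 hours at 37 C. Viability is taken as cellular ATP measured by luciferase luminescence.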

[5] = Cell Viability - LYMP2-017 (AID 972); note: nearly all actives have a fitted effect of over 55% in size; note: potency is the fitted concentration of half-maximal effect
Procedure, shortened: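 Cytotoxicity is scored as a concentration-dependent drop in cellular ATP in a human lymphoblastoid line after 24 hr treatment at 37 C. Values are AC50s from Hill-equation modelling.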

[6] = Cell Viability - LYMP2-019 (AID 973); note: nearly all actives have a fitted effect of over 55% in size; note: potency is the fitted concentration of half-maximal effect
Procedure, shortened: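 Cytotoxicity is scored as a concentration-dependent drop in cellular ATP after cells (2500/well) receive compound for 24 hr at 37 C. Tetraoctylammonium bromide serves as positive control.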

[7] = Cell Viability - LYMP2-021 (AID 974);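 note: compound exposure lasts 24 hours at 37 °C; nearly all actives have a fitted effect of over 55% in size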; note: potency is the fitted concentration of half-maximal effect
Procedure, shortened: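 Loss of cellular ATP, measured with a luciferase-based CellTiter-Glo readout, serves as the toxicity signal in human lymphoblastoid cells treated for 24 hours at 37 C. Potency is reported as AC50 from a standard Hill model.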

[8] = Cell Viability - LYMP2-002 (AID 977);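 note: compound exposure lasted 24 h at 37 °C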; note: potency is the fitted concentration of half-maximal effect
Procedure, shortened: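 Human lymphoblastoid cells, 2500/well, complete medium; 5 h 37 C settle; compound 24 h 37 C; CellTiter-Glo, 30 min RT; luminescence. Decrease in ATP = cytotoxicity; AC50 via Hill equation.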

[9] = Cell Viability - LYMP2-010 (AID 981); note: nearly all actives have a fitted effect of over 55% in size; note: potency is the fitted concentration of half-maximal effect
Procedure, shortened: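 Steps: seed 2500 LYMP2-010 cells per well; incubate 5 hr at 37 C; add compound; incubate 24 hr at 37 C; add CellTiter-Glo, wait 30 min at room temperature; read luminescence. Concentration-response fitted to Hill equation for AC50.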

[10] = Cell Viability - LYMP2-020 (AID 986); note: nearly all actives have a fitted effect of over 55% in size; note: potency is the fitted concentration of half-maximal effect
Procedure, shortened: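 Seed 2500 cells per well and incubate 5 hr at 37 C. Add compounds at a concentration series and incubate 24 hr at 37 C. Add CellTiter-Glo, wait 30 min at RT, read luminescence, and fit a Hill curve for AC50.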

[11] = target: Retinoic acid receptor RXR-alpha (Homo sapiens) (UniProt P19793); experiment: qHTS assay for small molecule antagonists of retinoid X receptor alpha signaling (AID 588546; active = well fitted inhibition curve with a large enough effect in the signal ratio, with a control signal flat, not every such curve was filed as active; the % refers to the signal ratio;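 note: cells stimulated with 9-cis-retinoic acid as agonist; % is set by controls: 0 for no effect and ±100 for the full control effect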); details: HEK293T RXRa-UAS-bla, beta-lactamase ratio, antagonist mode
Chain of Retinoic acid receptor RXR-alpha (Homo sapiens) (P19793 whole entry, looked up): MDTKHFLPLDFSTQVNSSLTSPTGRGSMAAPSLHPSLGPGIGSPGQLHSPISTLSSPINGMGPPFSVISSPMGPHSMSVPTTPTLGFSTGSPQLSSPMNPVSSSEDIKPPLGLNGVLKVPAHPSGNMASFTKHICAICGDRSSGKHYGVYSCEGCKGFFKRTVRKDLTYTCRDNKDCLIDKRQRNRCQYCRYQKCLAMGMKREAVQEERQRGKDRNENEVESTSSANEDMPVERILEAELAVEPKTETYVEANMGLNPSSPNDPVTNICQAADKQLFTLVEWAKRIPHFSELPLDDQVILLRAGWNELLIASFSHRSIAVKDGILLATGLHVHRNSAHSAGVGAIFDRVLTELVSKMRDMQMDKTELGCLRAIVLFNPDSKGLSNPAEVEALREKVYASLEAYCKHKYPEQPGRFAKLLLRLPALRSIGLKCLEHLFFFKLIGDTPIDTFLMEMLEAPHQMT
Procedure, shortened: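 Beta-lactamase reporter inhibition, read as CCF4 fluorescence ratio (ex 405, em 460/530 nm) after 2 h at RT. HEK293T UAS-bla cells, 2500/well, were stimulated with 9-cis-RA at 500 or 100 nM final alongside test compound for 18 h at 37 C.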

[12] = target: Voltage-gated inwardly rectifying potassium channel KCNH2 (Homo sapiens) (UniProt Q12809); experiment: qHTS Assay for Small Molecule Inhibitors of the Human hERG Channel Activity (AID 588834);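 note: top concentration of the series differs between compounds; % is set by controls: 0 for no effect and ±100 for the full control effect; lower thallium flux fluorescence means stronger hERG block; nearly all actives have a fitted effect of over 50% in size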
Chain of Voltage-gated inwardly rectifying potassium channel KCNH2 (Homo sapiens) (Q12809 whole entry, looked up): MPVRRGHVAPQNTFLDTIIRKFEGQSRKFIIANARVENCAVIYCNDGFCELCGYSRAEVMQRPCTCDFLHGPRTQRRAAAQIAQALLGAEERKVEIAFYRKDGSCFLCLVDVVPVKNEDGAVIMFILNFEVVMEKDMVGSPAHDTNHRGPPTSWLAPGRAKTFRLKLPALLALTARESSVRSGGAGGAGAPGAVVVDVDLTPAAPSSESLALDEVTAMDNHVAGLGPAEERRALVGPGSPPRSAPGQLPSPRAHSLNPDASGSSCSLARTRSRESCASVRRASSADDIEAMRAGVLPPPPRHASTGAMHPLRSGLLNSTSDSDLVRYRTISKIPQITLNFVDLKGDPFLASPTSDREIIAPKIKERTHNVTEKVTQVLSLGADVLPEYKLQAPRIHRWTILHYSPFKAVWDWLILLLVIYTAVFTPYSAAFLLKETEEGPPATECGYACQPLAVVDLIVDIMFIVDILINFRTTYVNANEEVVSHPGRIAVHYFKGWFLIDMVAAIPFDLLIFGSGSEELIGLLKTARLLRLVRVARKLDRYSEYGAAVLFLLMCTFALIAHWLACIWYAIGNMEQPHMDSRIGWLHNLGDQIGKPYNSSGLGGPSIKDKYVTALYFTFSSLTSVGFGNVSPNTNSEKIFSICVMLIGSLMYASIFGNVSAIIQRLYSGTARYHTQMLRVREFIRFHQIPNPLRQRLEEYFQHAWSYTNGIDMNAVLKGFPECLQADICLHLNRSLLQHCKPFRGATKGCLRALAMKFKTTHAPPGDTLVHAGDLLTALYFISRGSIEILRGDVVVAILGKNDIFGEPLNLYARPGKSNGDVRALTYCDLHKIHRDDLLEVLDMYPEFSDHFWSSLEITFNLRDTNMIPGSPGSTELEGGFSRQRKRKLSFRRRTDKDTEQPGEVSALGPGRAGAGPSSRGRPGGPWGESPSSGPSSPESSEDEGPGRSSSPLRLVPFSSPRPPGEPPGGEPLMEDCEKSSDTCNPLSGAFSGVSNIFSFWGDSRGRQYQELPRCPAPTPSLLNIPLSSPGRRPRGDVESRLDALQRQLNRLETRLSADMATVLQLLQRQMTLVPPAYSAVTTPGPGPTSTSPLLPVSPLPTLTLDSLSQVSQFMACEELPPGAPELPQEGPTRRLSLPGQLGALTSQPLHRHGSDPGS
Procedure, shortened: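 Homogeneous FluxOR thallium flux assay using hERG-expressing U2OS cells (BacMam). Compound treatment about 10 minutes preceded stimulation; reduced fluorescence taken as channel block.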

[13] = qHTS assay for small molecule activators of the p53 signaling pathway (AID 651743; active = well fitted activation curve with a large enough effect in the signal ratio, not every such curve was filed as active; the % refers to the signal ratio; note: series mostly up to about 92 µM; % of control where 0% means no effect); details: HCT-116 p53RE-bla, beta-lactamase FRET ratio, 16 h; activation: active compounds read high
Procedure, shortened: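 Following 16 hours of compound exposure at 37 C, HCT-116 cells bearing the p53RE-bla reporter were loaded with LiveBLAzer B/G FRET substrate for 2 hours at room temperature and fluorescence intensity was recorded.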

[14] = qHTS assay for small molecule activators of the nuclear factor-kappa B (NF-kB) signaling pathway (AID 651749; active = well fitted activation curve with a large enough effect in the signal ratio; the % refers to the signal ratio; note: series mostly up to about 77 µM; % of control where 0% means no effect); details: NF-kB-bla ME-180 cells, beta-lactamase FRET ratio, 16 h; active compounds read high
Procedure, shortened: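 In this qHTS format, compounds acting as activators increase NF-kB-driven beta-lactamase in ME-180 cells, measured as disrupted FRET after 16 hr exposure at 37C and 5% CO2.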

[15] = qHTS assay for environmental chemicals that activate the Aryl hydrocarbon Receptor (AhR) signaling pathway (AID 651777); details: 1A2-DRE human hepatoma cells, luciferase, 24 h; activation: active compounds read high; note: % of control where 0% means no effect; nearly all actives have a fitted effect of over 15% in size
Procedure, shortened: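 Quantitative HTS in stably transfected human liver-derived cells whose luciferase gene sits downstream of the CYP1A2 promoter and dioxin response element. After 24 hr exposure at 37 C, One-Glo luminescence was measured.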

[16] = qHTS assay for small molecule agonists of the antioxidant response element (ARE) signaling pathway measured by Nrf2-dependant transcriptional activity (AID 720636; active = well fitted curve in the direction sought with a large enough effect in the repeat runs; an effect the other way counts as inactive or inconclusive; note: % of control where 0% means no effect)
Procedure, shortened: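 Quantitative HTS format in HepG2 cells stably expressing an ARE-luciferase reporter; 16 hr compound treatment at 37 C, luciferase signal detected with ONE-Glo.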

[17] = qHTS assay for cell viability of HEK293 cells (AID 743288); details: ATP luminescence (CellTiter-Glo), 18 h, active compounds read low; note: % is set by controls: 0 for no effect and ±100 for the full control effect; nearly all actives have a fitted effect of over 50% in size
Procedure, shortened: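 HEK293, 18 h, 37 C, ATP luminescence. Cells at 2,000/well were allowed at least 5 h to settle before dosing; CellTiter-Glo developed 30 min at RT.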

[18] = Cell Viability - LYMP1-002 - Assay at 40 hr (AID 994);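 note: 0% = DMSO only and full inhibition = 92 µM tetraoctylammonium bromide; nearly all actives have a fitted effect of over 60% in size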
Procedure, shortened: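 Cells are plated at 2500 per well and rested 5 hr at 37 C. Compounds are added and incubated 40 hr at 37 C. CellTiter-Glo reagent is added for 30 min at room temperature before luminescence is read.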

[19] = target: Nuclear receptor ROR-gamma (Homo sapiens) (UniProt P51449); experiment: qHTS assay for small molecule antagonists of the retinoid-related orphan receptor gamma (ROR-gamma) signaling pathway (AID 651802); note: nearly all actives have a fitted effect of over 60% in size; note: potency is the fitted concentration of half-maximal effect
Chain of Nuclear receptor ROR-gamma (Homo sapiens) (P51449 whole entry, looked up): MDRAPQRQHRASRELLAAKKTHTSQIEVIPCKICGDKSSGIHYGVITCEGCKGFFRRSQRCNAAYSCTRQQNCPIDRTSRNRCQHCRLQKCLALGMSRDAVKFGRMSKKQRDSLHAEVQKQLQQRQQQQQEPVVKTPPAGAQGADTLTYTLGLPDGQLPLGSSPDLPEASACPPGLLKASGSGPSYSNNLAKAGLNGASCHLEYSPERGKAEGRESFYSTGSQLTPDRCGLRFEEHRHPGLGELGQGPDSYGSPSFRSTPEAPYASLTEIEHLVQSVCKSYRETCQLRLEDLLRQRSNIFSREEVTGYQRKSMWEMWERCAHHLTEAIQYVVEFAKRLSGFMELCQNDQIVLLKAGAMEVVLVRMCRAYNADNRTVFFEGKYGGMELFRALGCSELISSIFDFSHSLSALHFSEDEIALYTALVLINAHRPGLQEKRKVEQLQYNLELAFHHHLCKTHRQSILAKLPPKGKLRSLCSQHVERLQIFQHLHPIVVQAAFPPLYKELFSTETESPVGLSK
Procedure, shortened: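 Steps: cells dispensed; compound or DMSO transferred by pin tool; doxycycline added to induce the ROR response element-driven luciferase; plates held 16hr at 37C; ONE-Glo added and luminescence measured.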

[20] = qHTS assay for small molecule antagonists of the retinoid-related orphan receptor gamma (ROR-gamma) signaling pathway - cell viability counter screen (AID 720652; active = well fitted curve in the direction sought with a large enough effect in the repeat runs; an effect the other way counts as inactive or inconclusive;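 note: compound exposure lasted 16 hr before ATP read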; note: potency is the fitted concentration of half-maximal effect)
Procedure, shortened: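 Steps: seed CHO cells bearing TET-inducible ROR and ROR response element-luciferase; rest 5 hr at 37 C; add compound, then doxycycline; incubate 16 hr; add CellTiter-Glo and read luminescence as ATP-based viability.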

O=[N+]([O-])c1c(Cl)c(Cl)c(Cl)c(Cl)c1Cl
inactive: outcome [1] | Potency [2] | Potency [3] | Potency [4] | Potency [5] | Potency [6] | Potency [7] | Potency [8] | Potency [9] | Potency [10] | max response [11] -5.68% | Potency [12] | activation [13] -1.05% and 4.15% | activation [14] -2.45% and -1.33% | activation [15] -0.0122% and 2.68% | Potency [16] | max response [17] -12.6% and -27.3%

Nc1ccc2ccccc2c1
inactive: outcome [1] | Potency [3] | Potency [4] | Potency [5] | Potency [6] | Potency [7] | Potency [8] | Potency [10] | Potency [18] | max response [11] -0.227% | Potency [12] | activation [13] 0.265% | Potency [19] | Potency [20] | max response [17] 3.26%

CC(=O)NNc1ccccc1
inactive: Potency [6] | Potency [7] | Potency [8] | Potency [9] | Potency [10] | Potency [18] | max response [11] -22.9% | Potency [12] | activation [15] 2.76% | Potency [19] | Potency [16] | max response [17] 2.18%

CC(Cl)CCl (stereo unspecified)
inactive: outcome [1] | Potency [2] | Potency [3] | Potency [5] | Potency [6] | Potency [7] | Potency [8] | Potency [9] | Potency [10] | Potency [18] | max response [11] -6.12% | Potency [12] | activation [13] 0.619% | activation [15] 0.102% | Potency [19] | Potency [16] | Potency [20]

CCCCC(CC)COC(=O)c1ccc(C(=O)OCC(CC)CCCC)c(C(=O)OCC(CC)CCCC)c1 (stereo unspecified)
inactive: Potency [2] | Potency [3] | Potency [4] | Potency [9] | Potency [10] | Potency [18] | max response [11] 5.41% | Potency [12] | activation [13] -1.5% | activation [14] 1.1% | Potency [19] | Potency [16] | max response [17] -4.51%

C=CC#N
inactive: outcome [1] | Potency [2] | Potency [4] | Potency [5] | Potency [6] | Potency [7] | Potency [8] | Potency [9] | Potency [10] | max response [11] 19% | Potency [12] | activation [13] -2.66% | activation [14] -0.054% | activation [15] 2.03% | Potency [16] | Potency [20] | max response [17] -18.6%

S=C1NCCN1
inactive: Potency [2] | Potency [3] | Potency [4] | Potency [5] | Potency [6] | Potency [7] | Potency [8] | Potency [9] | Potency [10] | Potency [18] | max response [11] -12.1% and 9.5% | Potency [12] | activation [13] -4.05% and -5.02% | activation [14] 0.43% and 0.618% | Potency [16] | Potency [20] | max response [17] 4.6% and 3.06%

ClCCOCOCCCl
inactive: outcome [1] | Potency [2] | Potency [3] | Potency [4] | Potency [5] | Potency [6] | Potency [7] | Potency [8] | Potency [9] | Potency [10] | Potency [18] | activation [13] -4.18% | activation [14] -0.753% | activation [15] 0.193% | Potency [19] | Potency [16] | Potency [20] | max response [17] -1.26%

O=C(O)C(Br)Br
inactive: outcome [1] | Potency [2] | Potency [3] | Potency [4] | Potency [5] | Potency [7] | Potency [8] | Potency [10] | Potency [18] | max response [11] 6.61% | Potency [12] | activation [13] 6.12% | activation [14] -1.25% | Potency [19] | Potency [20] | max response [17] -1.04%

O=[N+]([O-])/C=C/c1ccccc1
inactive: Potency [18] | max response [11] -0.636% | activation [14] -0.835% | Potency [19] | Potency [16] | max response [17] -10.7%
active: Potency [3] 50.1 µM | Potency [5] 50.1 µM | Potency [6] 39.8 µM | Potency [7] 39.8 µM | Potency [8] 39.8 µM | Potency [9] 50.1 µM | Potency [10] 50.1 µM | Potency [20] 37.6 µM

CCCCCC[N+](=O)[O-]
inactive: outcome [1] | Potency [2] | Potency [3] | Potency [4] | Potency [6] | Potency [7] | Potency [8] | Potency [10] | Potency [18] | max response [11] -13.3% | Potency [12] | activation [13] -5.04% | activation [14] 1.69% | activation [15] 0.0869% | Potency [19] | Potency [16] | Potency [20] | max response [17] 7.41%

O=c1ccc(=O)[nH][nH]1
inactive: outcome [1] | Potency [2] | Potency [3] | Potency [4] | Potency [5] | Potency [6] | Potency [7] | Potency [9] | Potency [10] | Potency [18] | Potency [12] | activation [13] -0.833% and -3.13% | activation [14] -0.7% and 1.42% | activation [15] 0.524% and -2.54% | Potency [19] | Potency [16] | Potency [20] | max response [17] 3.74% and 5.95%

O=[N+]([O-])c1cccc(CCl)c1
inactive: Potency [2] | Potency [8] | Potency [18] | max response [11] -0.788% | Potency [12] | activation [14] 1.19% | Potency [16] | max response [17] -20.5%
active: Potency [3] 79.4 µM | Potency [19] 33.5 µM

Cc1cnc[nH]1
inactive: outcome [1] | Potency [2] | Potency [3] | Potency [4] | Potency [5] | Potency [6] | Potency [7] | max response [11] 4.17% | activation [13] -6.55% | activation [14] -0.55% | Potency [19] | Potency [16] | Potency [20] | max response [17] -9.96%
